Rows were chosen to be rich in hits. Some 21% of all compounds tested hit in one or more screens of this group.
DT40 TDP1 CPT: growth inhibition of DT40 Tdp1-/-;hTDP1 cells with camptothecin (screen for TDP1 inhibitors); chicken DT40 Tdp1-/-;hTDP1 cells + 20 nM CPT, ATP luminescence, 48 h; Potency, µM (top dose mostly 46.2 µM), usual class: inhibitors; 420,000 compounds, 12% hits; AID 686979; note: nearly all actives have a fitted effect of over 55% in size
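Chicken DT40 Tdp1-/- cells stably complemented with human TDP1 were seeded at 400 cells/well in medium containing 20 nM camptothecin, exposed to pin-transferred compounds, and grown at 37 °C for at least 48 hr. Viability was read as ATP luminescence.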
DT40 TDP1 no CPT: qHTS for Inhibitors of human tyrosyl-DNA phosphodiesterase 1 (TDP1): qHTS in cells in absence of CPT | DT40 Tdp1-/- hTDP1 cells, no CPT, ATP luminescence, 48 h | Potency, µM (doses to about 46.2 µM), actives largely listed as inhibitors | 420,000 compounds, 15% hits | AID 686978, 2013; note: nearly all actives have a fitted effect of over 55% in size
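Camptothecin absent (DMSO only). Human TDP1-complemented DT40 knockout cells, 400 cells/well, 37 °C for minimum 48 hr; ATP measured via CellTiter-Glo, 30 min dark incubation, luminescence.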
ELG1 DNA repair: ELG1-dependent DNA repair inhibition. HEK293T ELG1-luciferase reporter, luminescence, 16 h; DNA damage induced by 5-fluorouridine. Potency, µM (series often up to 46.1 µM), most hits filed as inhibitors. 330,000 compounds, 2.3% hits. AID 504467; note: nearly all actives have a fitted effect of over 55% in size
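Quantitative HTS, concentration-response format. 2,000 cells/well co-treated with 5-fluorouridine and compound, 16 hr in 5% CO2 at 37 °C; ONE-Glo luminescence read after 30 min.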
IL-1B inflam inh: blocks inflammasome-driven IL-1 beta release; THP-1 LPS/ATP IL-1B secretion, AlphaLISA, 16 h; stronger effect = lower value; activity change, % at 57.5 µM; 360,000 compounds, 4.7% hits; in the data active = activity change below about -50%; inconclusive = mostly about -30% to -49%
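THP-1 cells pretreated 1 hr with compounds (up to 57.5 uM final), then stimulated with LPS (250 ng/mL final) plus ATP (1.25 mM final); secreted IL-1B measured by AlphaLISA after 16 hr, decreased signal indicating inhibition.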
RORg inh: inhibitors of mouse ROR gamma transcriptional activity; P51450; Drosophila S2 Gal4-RORgamma UAS-luciferase reporter, 20 h; Potency, µM (titrated, usually from 53.6 µM), actives largely listed as inhibitors; 310,000 compounds, 5.4% hits; AID 2551; note: nearly all actives have a fitted effect of over 60% in size
Target sequence (P51450 whole entry, looked up, the tested form may be a part): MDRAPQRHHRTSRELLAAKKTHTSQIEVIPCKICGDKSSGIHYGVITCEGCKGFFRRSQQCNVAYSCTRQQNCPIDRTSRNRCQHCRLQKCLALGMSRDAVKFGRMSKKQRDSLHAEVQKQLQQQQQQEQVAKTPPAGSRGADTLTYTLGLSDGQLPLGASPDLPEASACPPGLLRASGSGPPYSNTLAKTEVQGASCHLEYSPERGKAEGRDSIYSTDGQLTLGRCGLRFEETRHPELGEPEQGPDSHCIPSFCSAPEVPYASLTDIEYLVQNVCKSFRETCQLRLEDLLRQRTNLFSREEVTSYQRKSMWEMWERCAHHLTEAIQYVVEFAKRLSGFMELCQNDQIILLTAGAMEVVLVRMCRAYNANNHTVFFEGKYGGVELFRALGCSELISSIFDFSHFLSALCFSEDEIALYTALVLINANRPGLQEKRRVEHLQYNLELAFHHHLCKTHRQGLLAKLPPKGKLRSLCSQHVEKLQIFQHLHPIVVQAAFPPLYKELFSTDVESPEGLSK
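ROR gamma transcriptional activity was tracked as Gal4-UAS luciferase output in stably transfected Drosophila Schneider cells, with compound added 1 hr before 700 uM copper sulfate induction and a 20 hr ambient-temperature incubation.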
VP16 counter: counter-screen for ROR gamma inhibitors: Gal4-VP16 reporter. Drosophila S2 Gal4-VP16 UAS-luciferase, luminescence, 20 h. Potency, µM (highest dose often 53.6 µM), most hits filed as inhibitors. 310,000 compounds, 3.5% hits;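 note: Gal4-VP16 expression switched on by copper sulfate through the metallothionein promoter; nearly all actives have a fitted effect of over 50% in size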
A number is an active result; [ ] = dose if it differs, or a comment. Unless noted, calls come from the whole dose curve; as a rule, active = well fitted curve in the direction sought with a large enough effect; inconclusive = small, poorly fitted or top-dose-only effect, or another doubt; inactive = no such curve, though single readings can be large; an effect the other way counts as inactive or inconclusive.

`COc1ccc(-n2ncc(C(=O)NCc3ccc4c(c3)OCO4)c2C2CCN(C(=O)OC(C)(C)C)CC2)cc1` gave DT40 TDP1 CPT 16.4µM and DT40 TDP1 no CPT inconclusive.
`O=C(NCCn1cc(SCc2cccc(F)c2)c2ccccc21)c1cccc(C(F)(F)F)c1` gave DT40 TDP1 CPT inconclusive and DT40 TDP1 no CPT 16µM.
COC(=O)C1=C(C)N(Cc2ccccc2)C2=C3C(=O)N(C)C(=O)C3[C@@](O)(C(=O)OC)C(=O)N2C1c1ccccc1 (some centres undefined) was read as RORg inh inactive[10 µM] and VP16 counter inactive[10 µM].
`c1ccc2c(c1)SCc1nnc(-c3ccncc3)n1-2` gave DT40 TDP1 CPT inactive, DT40 TDP1 no CPT inactive, ELG1 DNA repair inactive, IL-1B inflam inh inactive, RORg inh inactive and VP16 counter inactive.
`CSc1ccc(CN2CCC(CO)(CCOc3ccccc3)CC2)cc1` gave DT40 TDP1 CPT inconclusive, DT40 TDP1 no CPT inconclusive, ELG1 DNA repair inactive, IL-1B inflam inh inconclusive, RORg inh inactive and VP16 counter inactive.
COc1ccc(NC(=O)C2CCCN(S(=O)(=O)c3ccccc3)C2)c(OC)c1 (centres undefined) was read as DT40 TDP1 CPT inconclusive, DT40 TDP1 no CPT inconclusive, ELG1 DNA repair inactive, IL-1B inflam inh inactive, RORg inh inactive and VP16 counter inactive.
O=C(NCc1cccnc1)c1cc(C2CCCCN2S(=O)(=O)Cc2ccccc2)on1 (centres undefined) was read as DT40 TDP1 CPT inactive, DT40 TDP1 no CPT inactive and IL-1B inflam inh inactive.
O=C(c1ccc(S(=O)(=O)Cc2cc(F)ccc2F)c([N+](=O)[O-])c1)N1CCOCC1 was read as DT40 TDP1 CPT 6.5µM, DT40 TDP1 no CPT 7.3µM and IL-1B inflam inh -100.
COc1cc(/C=C/c2ccc3cccc(O)c3n2)cc(Cl)c1OC was read as DT40 TDP1 CPT 4.11µM, DT40 TDP1 no CPT 4.11µM, ELG1 DNA repair inconclusive, IL-1B inflam inh -93.3, RORg inh 0.794µM and VP16 counter 4.47µM.
Screening CCCCC(=O)NC(=S)Nc1cc(C(=O)O)ccc1OC returned DT40 TDP1 CPT inactive, DT40 TDP1 no CPT inactive, ELG1 DNA repair inactive, IL-1B inflam inh inactive, RORg inh inactive and VP16 counter inactive.
COc1cc(/C=N\Nc2nc3ccccc3[nH]2)cc(OC)c1OC was read as DT40 TDP1 CPT 21µM, DT40 TDP1 no CPT 12µM, ELG1 DNA repair inactive, IL-1B inflam inh inactive, RORg inh inactive and VP16 counter inactive.
Cc1ccc(OCCCCn2c(CO)nc3ccccc32)cc1 was read as DT40 TDP1 CPT 23.1µM, DT40 TDP1 no CPT inconclusive, ELG1 DNA repair inconclusive, IL-1B inflam inh -52.4, RORg inh inactive and VP16 counter inactive[10 µM].
`O=C(COc1cccc2c1CCN(Cc1ccccc1F)C2=O)N1CCOCC1` gave ELG1 DNA repair inactive, RORg inh inactive and VP16 counter inactive.
Screening COCCNC(=O)c1cc2c(=O)n3cccc(C)c3nc2n(Cc2ccncc2)c1=N returned DT40 TDP1 CPT inconclusive, DT40 TDP1 no CPT inconclusive, ELG1 DNA repair inactive, IL-1B inflam inh inactive, RORg inh inconclusive and VP16 counter inactive.
For CN(C)C(=O)Nc1ccc(Oc2ccc(Cl)cc2)cc1 the results were RORg inh inactive and VP16 counter inconclusive.
CC1CCN(C(=O)CSc2nnc(Cc3cccn3C)n2CCc2ccccc2)CC1 was read as DT40 TDP1 CPT 16µM, DT40 TDP1 no CPT inconclusive, ELG1 DNA repair inactive, IL-1B inflam inh inconclusive, RORg inh inactive and VP16 counter inactive.
Screening COc1ccc(C2(CNC(=O)C(=O)Nc3ccc(C)cc3)CCOCC2)cc1 returned DT40 TDP1 CPT inconclusive, DT40 TDP1 no CPT inconclusive, ELG1 DNA repair inactive, IL-1B inflam inh inactive, RORg inh inactive and VP16 counter inactive.
`O=C1NC(Cc2ccccc2)c2nc3cc(F)ccc3c(=O)n2-c2cc3ccccc3cc21` (centres undefined) gave DT40 TDP1 CPT 5.2µM, DT40 TDP1 no CPT 5.8µM and IL-1B inflam inh inactive.
